Bioassay records deposited in PubChem by several laboratories.
PLK1 kinase inh – blocks human PLK1 kinase activity; P53350; recombinant PLK1 kinase, TR-FRET peptide phosphorylation; inhibition, % at 10 µM; 97,000 tested, 0.53% active; AID 619;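 active means inhibition of 50% or more in the single-concentration screen; inactive means inhibition below 50%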
PTK2B oligo ant – antagonists of human Pyk2 oligomerization | 99,000 tested, 0.83% active | Q293 cells, Pyk2 FERM NanoBiT luminescence; stronger effect = lower value | z-score (the deposit names both 25 µM and 10 µM) | Q14289;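 active means Z-score of -3 or lower, scaled per plate to the spread of control and sample wells; inactive means z-score above -3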;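 further: negative z-score means lost luminescence so less FERM oligomerization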
HUVEC tox IL1B – HUVEC cytotoxicity counter-screen, IL-1B stimulated | HUVEC cell count loss, Hoechst imaging | 94,000 tested, 0.41% active | cell count reduction, % at 2 µM | AID 845;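 active means cell count reduction more than 3 SD above the screen-wide mean, cut at about 70% in these data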
NFkB transloc inh – blocks IL-1B driven NFkB nuclear translocation in HUVEC cells; HUVEC IL-1B NFkB p65 nuclear translocation imaging; inhibition, % at 2 µM; 94,000 tested, 0.43% active; AID 796;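 active means inhibition above about 30% together with a positive call from visual inspection of the well image, limit read from the data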;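 further: nuclear over cytoplasmic p65 intensity ratio measured by imaging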
Plk1 PBD FP – inhibitors of human Plk1 polo box domain binding. Plk1 PBD phosphopeptide binding, fluorescence polarization. AID 693. P53350. 97,000 tested, 0.13% active. inhibition, %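 (tested at about 20 µM)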; in the data active means inhibition above about 34%, passing the limit was not always enough
NFkB transloc pot – enhances IL-1B driven NFkB nuclear translocation | HUVEC IL-1B NFkB p65 nuclear translocation imaging | activation, % at 2 µM | 94,000 tested, 0.3% active | AID 819;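 active means activation above 40%, about the mean plus 3 SD, also judged a hit on visual image review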;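 further: percent activation is computed from the nuclear over cytoplasmic p65 intensity ratio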
Of the large screens only hits and unclear results are named; the others gave an inactive call. In the library only some 2.2% were active in any assay of this set; here they are far more common.

O=C(CCN1CCc2ccccc2C(c2ccccc2)C1)c1ccc2c(c1)OCCO2 (configuration not stated)	NFkB transloc inh 34
CN(CCC#N)C(=O)Cn1nc(Cc2ccncc2)c2ccccc2c1=O	none (no result: PTK2B oligo ant)
CCc1nnc(NC(=O)C2Cc3ccccc3CN2S(=O)(=O)c2cccs2)s1 (configuration not stated)	none
COc1ccc(CCNC(=O)C2CC(=O)N(c3ccccc3)C2)cc1OC (configuration not stated)	HUVEC tox IL1B 88
CCOC(=O)N1CCN(S(=O)(=O)c2ccc(C(=O)Nc3ccc4c(c3)C(=O)NC4=O)cc2)CC1	none (no result: PLK1 kinase inh, HUVEC tox IL1B, NFkB transloc inh, Plk1 PBD FP, NFkB transloc pot)
COc1ccc(C2NC(=S)NC3=C2CCc2cc(OC)ccc23)cc1 (configuration not stated)	none
CC1CCCCN1CCNC(=O)c1cnn2ccccc12 (configuration not stated)	PLK1 kinase inh 69 (no result: PTK2B oligo ant, HUVEC tox IL1B, NFkB transloc inh, NFkB transloc pot)
COc1ccc(NC(=O)C2CCN(S(C)(=O)=O)CC2)cc1	NFkB transloc inh 42
COc1ccc(C2C(C(C)=O)=C(C)N=c3s/c(=C\c4ccc5c(c4)OCO5)c(=O)n32)c(OC)c1 (configuration not stated)	HUVEC tox IL1B 94
CCOc1ccc(OCC)c(NC(=O)c2ccc(CNc3c(N4CCOCC4)c(=O)c3=O)cc2)c1	NFkB transloc pot 70
Cc1cc2nc(C)n(CCCNC(=O)Nc3cccc4ccccc34)c2cc1C	none
CC(=O)C1=C(C)OC(N)=C(C#N)C1c1cc2cc(C)c(C)cc2nc1Cl (configuration not stated)	NFkB transloc pot 43.3
CCCNC(=O)Cn1c(=O)oc2ccccc21	none
CC(C)c1nnc(SCC(=O)Nc2ccc3c(c2)OCO3)n1C	none
CCc1nnc(NC(=O)C2Cc3ccccc3CN2S(=O)(=O)c2ccc(C)cc2)s1 (configuration not stated)	PTK2B oligo ant -3.01
Nc1nc(C(=O)N2CCOCC2)nn1S(=O)(=O)c1ccc(Cl)cc1	HUVEC tox IL1B 92
CSC1=C(C#N)C(c2ccc(C(C)C)cc2)CC(=O)N1 (configuration not stated)	PLK1 kinase inh 66 (no result: PTK2B oligo ant, HUVEC tox IL1B, NFkB transloc inh, NFkB transloc pot)
CSc1ccccc1NS(=O)(=O)c1ccc2c(c1)OCCO2	HUVEC tox IL1B 70
CCCCn1ccnc1C(=O)c1cc(S(=O)(=O)N2CCOCC2)ccc1C	NFkB transloc inh 54.8
COc1ccc(OCCCC(=O)Nc2cc([N+](=O)[O-])ccc2C)cc1	none
O=C(Nc1ccc2c(c1)OCO2)c1cccc(F)c1	HUVEC tox IL1B 89.8
CC(C)c1nnc(NC(=O)CSc2ncn[nH]2)s1	none
COc1ccc2nc3c(cc2c1)c(NC(=O)c1cccs1)nn3CC(C)C	PTK2B oligo ant -3.39
CC1CCN(c2c(NCc3ccc(C(=O)NCC4COc5ccccc5O4)cc3)c(=O)c2=O)CC1 (configuration not stated)	none (no result: PTK2B oligo ant)
COc1ccccc1NC(=O)N1CCN(c2ccccc2F)CC1	none
CCOC(=O)CSC(C)C(=O)Nc1nnc(C(C)C)s1 (configuration not stated)	PLK1 kinase inh 64.1 (no result: PTK2B oligo ant, HUVEC tox IL1B, NFkB transloc inh, NFkB transloc pot)
O=C(c1ccc(Cl)c(S(=O)(=O)N2CCOCC2)c1)N1CCN(Cc2ccccc2)CC1	none
O=c1[nH]c2ccc(Cl)cc2c(-c2ccccc2)c1N1CCN(c2ccccn2)CC1	none (no result: PLK1 kinase inh, HUVEC tox IL1B, NFkB transloc inh, Plk1 PBD FP, NFkB transloc pot)
COc1ccc(C(c2nnnn2C2CCCCC2)N2CCN(c3ccc(OC)cc3)CC2)cc1 (configuration not stated)	NFkB transloc pot 57
CCCOc1ccc([N+](=O)[O-])cc1C1NC(=S)NC(c2ccccc2)=C1C(=O)OCC (configuration not stated)	PTK2B oligo ant -4.1
CCOC(=O)c1ccc(N2C(=O)c3n[nH]c(C)c3C2c2ccc(OC)cc2OC)cc1 (configuration not stated)	PTK2B oligo ant -3.17
Cc1cc(C(F)(F)F)nn1CC(=O)N(C)C1CCCCC1	none
CCOC(=O)c1cnc2ccc(OC)cc2c1Nc1ccc2c(c1)OCCO2	PTK2B oligo ant -4
Oc1ccc(-n2cnnn2)cc1	HUVEC tox IL1B 89
Brc1ccc(-n2cc(-c3ccccc3)c3c(NN4CCOCC4)ncnc32)cc1	none (no result: PLK1 kinase inh, HUVEC tox IL1B, NFkB transloc inh, Plk1 PBD FP, NFkB transloc pot)
CCCSc1n[nH]c(NC(C)=O)n1	PLK1 kinase inh 69 (no result: PTK2B oligo ant, HUVEC tox IL1B, NFkB transloc inh, NFkB transloc pot)
COc1cc(OC)cc(-c2cc3nc(C)cc(N4CCN(C(=O)c5ccco5)CC4)n3n2)c1	NFkB transloc pot 43 (no result: PTK2B oligo ant)
O=S(=O)(Nc1cccnc1Cl)c1ccc2c(c1)OCCO2	none
O=S(=O)(N/N=C\c1ccc2c(c1)OCO2)c1ccc(Cl)cc1	none
